These results are taken from PubChem BioAssay (NCATS).

Molecules are shown by their SMILES. Inconclusive results are not listed. Calls of active or inactive are those of the source. The call rests on the fitted dose curve.
On the % scale 0 is the no-effect control and ±100 the full control effect.

Nucleoprotein (Lymphocytic choriomeningitis virus (strain Armstrong)), sequence (P09992 whole entry, looked up): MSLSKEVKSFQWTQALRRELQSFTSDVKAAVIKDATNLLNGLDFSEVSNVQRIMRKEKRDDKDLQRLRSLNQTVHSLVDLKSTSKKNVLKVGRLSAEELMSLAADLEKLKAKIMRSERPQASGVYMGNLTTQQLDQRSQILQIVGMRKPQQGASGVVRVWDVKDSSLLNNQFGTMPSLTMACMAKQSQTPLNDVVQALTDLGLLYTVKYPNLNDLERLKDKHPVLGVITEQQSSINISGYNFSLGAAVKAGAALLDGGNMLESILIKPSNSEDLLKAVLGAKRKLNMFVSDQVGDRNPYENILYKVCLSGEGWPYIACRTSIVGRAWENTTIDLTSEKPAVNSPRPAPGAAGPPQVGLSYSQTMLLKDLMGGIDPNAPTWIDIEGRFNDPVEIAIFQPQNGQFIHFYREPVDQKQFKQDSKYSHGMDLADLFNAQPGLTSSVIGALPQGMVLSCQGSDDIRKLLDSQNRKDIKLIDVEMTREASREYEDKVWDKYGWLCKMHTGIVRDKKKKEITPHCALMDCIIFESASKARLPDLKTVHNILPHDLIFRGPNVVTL

The experiment has as its target Nucleoprotein (Lymphocytic choriomeningitis virus (strain Armstrong)) (UniProt P09992). As to the kind of experiment: qHTS for Inhibitors of the Functional Ribonucleoprotein Complex (vRNP) of Lymphocytic Choriomeningitis Arenaviruses (LCMV): LCMV Primary Screen - GLuc reporter signal (AID 1347086). Further: nearly all actives have a fitted effect of over 70% in size. The conditions noted are these: LCMV minigenome vRNP cell assay, Gaussia luciferase reporter; series mostly up to 57.5 µM; activity change, negative = inhibition: at the top concentration.
As for `Cc1cc(C(C#N)c2ccc(Cl)cc2)c(Cl)cc1NC(=O)c1cc(I)cc(I)c1O` (centres undefined), the “activity change, negative = inhibition” value is -0.397% (inactive).
As to `O=C(O)c1ccccc1Nc1cccc(C(F)(F)F)c1`, the “activity change, negative = inhibition” value is 10.7% (inactive).
Still for that read-out and setting: with `COc1nccnc1NS(=O)(=O)c1ccc(N)cc1` the figure was 6.64% (inactive); with `CC1(COc2ccc(CC3SC(=O)NC3=O)cc2)CCCCC1` (centres undefined), -15% (inactive).
Consider `CN=C(NC#N)NCCSCc1csc(N=C(N)N)n1`, for which the “activity change, negative = inhibition” value is 3.23% (inactive).
For `C[C@]12C=CC(=O)C=C1CC[C@@H]1[C@@H]2C(=O)C[C@@]2(C)[C@H]1CC[C@]2(O)C(=O)CO`, the Potency entry was “inactive”.
Still for that read-out and setting: the result for `CC(C)Cn1cnc2c(N)nc3ccccc3c21` reads “inactive”; that for `Cc1nc2c([nH]1)c(=O)n(C)c(=O)n2Cc1ccco1`, “inactive”.
Turning to `NC(=O)c1ccccc1O`, the “activity change, negative = inhibition” value is -0.589% (inactive).
On the same count and under the same terms, with `O=C(CCBr)N1CCN(C(=O)CCBr)CC1` the figure was -10.3% (inactive).
Take `CC[N+](CC)(CC)CCOc1cccc(OCC[N+](CC)(CC)CC)c1OCC[N+](CC)(CC)CC`: the Potency entry is “inactive”.
Turning to `CC(=O)NO`, the “activity change, negative = inhibition” value is 18% (inactive).
For `CCC[C@@H]1C[C@@H](C(=O)N[C@@H]([C@H]2O[C@H](SC)[C@H](O)[C@@H](O)[C@H]2O)[C@@H](C)O)N(C)C1`, the Potency result is “inactive”.
Consider `CC(C)NCC(O)c1cc(O)cc(O)c1` (centres undefined), for which the Potency entry was “inactive”.
As for `NC(=O)n1c(O)c(C(=O)c2cccs2)c2cc(Cl)ccc21`, the “activity change, negative = inhibition” value was 5.56% (inactive).
As for `NNC(=O)c1ccncc1`, the Potency entry was “inactive”.
As to `O=C1CC[C@H](C(=O)N2CCCCC2)N1`, the “activity change, negative = inhibition” value was 3.95% (inactive).
`C[C@@H](O)[C@H]1C(=O)N2C(C(=O)O)=C(SCCN=CN)C[C@H]12`: the Potency result was “inactive”.
In the case of `C[N+](C)(C)CC(O)CC(=O)[O-]` (centres undefined), the “activity change, negative = inhibition” value was 6.05% (inactive).
`COc1ccc(C(=O)N2CCN(CC(=O)N3CCOCC3)CC2)cc1`: the “activity change, negative = inhibition” value is -0.243% (inactive).
With `CCN(Cc1ccncc1)C(=O)C(CO)c1ccccc1` (centres undefined), the Potency result is “inactive”.
Take `C[C@]12C=CC(=O)C=C1[C@@H](F)C[C@@H]1[C@@H]2[C@@H](O)C[C@@]2(C)[C@H]1CC[C@]2(O)C(=O)CO`: the Potency entry is “inactive”.
`NC(=O)N[C@@H](CCC(=O)O)C(=O)O`: the “activity change, negative = inhibition” value is 8.2% (inactive).
Regarding `CCOC(N)=O`, the “activity change, negative = inhibition” value is 15.3% (inactive).
With `Cc1cc(O)cc2c1O[C@](C)(CCC[C@H](C)CCC[C@H](C)CCCC(C)C)CC2`, the “activity change, negative = inhibition” value is -7.57% (inactive).
Same read-out and setting: with `Cc1cccc(C)c1NC(=O)CN(CC(=O)O)CC(=O)O` the figure was -1.39% (inactive).
With `CC(=O)c1ccc(S(=O)(=O)NC(=O)NC2CCCCC2)cc1`, the Potency entry was “inactive”.
On to `c1ccc2sc(SN3CCOCC3)nc2c1`, for which the “activity change, negative = inhibition” value was 6.89% (inactive).
The same measure, in the same setting: the result for `Cc1c(C(C)C)c(=O)n(-c2ccccc2)n1C` reads -0.913% (inactive).
As to `COC(=O)c1cccnc1`, the Potency entry is “inactive”.
With `O=C(O)[C@@H](O)[C@H](O)[C@H](O)[C@@H](O)C(=O)O`, the “activity change, negative = inhibition” value is 15.7% (inactive).
On to `CN[C@@H]1[C@H](O)[C@H](NC)[C@H]2O[C@@]3(O)C(=O)C[C@@H](C)O[C@H]3O[C@@H]2[C@H]1O`, for which the “activity change, negative = inhibition” value was 13.6% (inactive).
In the case of `COc1cc(-c2ccc(=O)[nH]n2)ccc1OC(F)F`, the “activity change, negative = inhibition” value is -0.505% (inactive).
Consider `CC(C)NNC(=O)c1ccncc1`, for which the Potency entry is “inactive”.
As to `Cc1ccccc1OCC(O)CO` (centres undefined), the “activity change, negative = inhibition” value is 2.05% (inactive).
With `CC(C(=O)O)c1ccc(/C=C2\CCCCC2=O)cc1` (centres undefined), the “activity change, negative = inhibition” value was -9.23% (inactive).
For `NC(CO)(CO)CO`, the “activity change, negative = inhibition” value was -20.9% (inactive).
As to `Oc1ccc(OCc2ccccc2)cc1`, the Potency result was “inactive”.
Consider `CC1(C)S[C@@H]2[C@H](NC(=O)C(c3ccccc3)S(=O)(=O)O)C(=O)N2[C@H]1C(=O)O` (some centres undefined), for which the “activity change, negative = inhibition” value was 7.61% (inactive).
